Screens from PubChem.
NadD block = NadD (S. aureus) enzyme inhibition. hit rate 0.78% among 360,000. AID 602399. purified NadD enzyme, colorimetric absorbance read-out. inhibition, % at 20 µM; in the data active = inhibition above about 26%
aDG glyco act = increases alpha dystroglycan glycosylation; Pro5-aDG cells, alpha-DG glycosylation AlphaScreen (IIH6); 0% Pro5, 100% B10-LARGE cell signal; hit rate 0.22% among 360,000; activation, % at 10 µM; AID 624168;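 active = activation of at least 8% versus controls, or a plate z-score of at least 8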;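 note: Pro5 are CHO cells carrying HIG-tagged alpha-DG that lacks glycosylation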
MPTP inh = permeability transition pore inhibition; isolated mouse mitochondria, Ca2+ swelling absorbance, 30 min; inhibition, % at 10 µM; hit rate 1.4% among 360,000; AID 602449;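 active = inhibition of 50% or more, scaled per plate between neutral and stimulator controls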
TAG inh = inhibitors of triacylglycerol accumulation | H9c2 cells, Nile Red lipid (TAG) fluorescence; cells loaded with 200 µM oleic acid | hit rate 0.66% among 230,000 | inhibition, % at 12.5 µM | AID 651582;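 active = pattern-corrected inhibition of lipid staining of at least 50% with the nuclear-stain viability signal not falling by more than 50%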
H9c2 TAG conf = confirmation of triacylglycerol accumulation inhibitors. inhibition, % at 12.5 µM. hit rate 71% among 990. shares compounds with TAG inh. H9c2 lipid accumulation, Nile Red fluorescence; cells loaded with 200 µM oleic acid;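 active = mean inhibition across replicates of 40% or more; inactive = mean inhibition below 40%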
A number is an active result; n = inactive; x = no result given. Compounds with a hit are over-represented: about 2.7% of the library has one in this group of screens.

SMILES	NadD block	aDG glyco act	MPTP inh	TAG inh	H9c2 TAG conf
COc1ccc(C)cc1NC(=O)C1CCCN1S(=O)(=O)c1ccccc1F (configuration not stated)	n	n	n	n	x
C[C@H](c1ccccc1)N1C[C@@H](COCc2ccccc2)Oc2cc(N3CCC[C@H]3CO)ccc2S1(=O)=O	n	n	n	x	x
CCOC(=O)[C@]12CCC=C1N(Cc1cccc3ccccc13)C(=O)[C@H](CC(=O)NCc1ccc(OC)c(OC)c1)C2	n	n	n	x	x
Cc1cccc2sc(NC(=O)CN(C)S(=O)(=O)c3ccc(Br)s3)nc12	n	n	n	51.5	n
O=C(NCCN1CCC(n2c(=O)[nH]c3ccccc32)CC1)c1ccncc1	n	n	n	x	x
CC(C)(Oc1ccc(Cl)cc1)C(=O)Nc1ccc2oc(-c3ccncc3)nc2c1	n	n	n	56.6	46.4
COc1cc(C2c3sc(=O)[nH]c3SC3C(=O)N(c4ccc(Br)cc4)C(=O)C32)ccc1O (configuration not stated)	n	n	n	n	x
NNC(=O)C(=O)Nc1ccc(Cl)c(Cl)c1	n	n	n	n	x
COc1cc(-c2ccc3oc(-c4cccc(C)c4)c(C#CC4(O)CCCCC4)c3c2)cc(OC)c1OC	n	n	n	51	53
Cc1ccccc1NC(=O)c1ccc(F)c(S(=O)(=O)N2CCN(c3ccccn3)CC2)c1	n	n	n	x	x
COc1ccc(C[C@H]2CN3C(=NC[C@@H]3Cc3ccc(O)cc3)N2C[C@H](C)NC(=O)CCC2CCCCC2)cc1	n	n	n	51.0	n
COCC1OC(OC(C)C(O)c2cnc3nc(N)[nH]c(=O)c3n2)C(O)C(OC)C1O (configuration not stated)	n	n	n	x	x
COc1ccc(NC(=S)NC(NC(=O)CCl)C(Cl)(Cl)Cl)c([N+](=O)[O-])c1 (configuration not stated)	n	n	n	x	x
CCOC(=O)c1c(C)[nH]c(-c2csc(N)n2)c1C	n	n	n	64	n
O=CC(O)C1OC(=O)C(O)C1O (configuration not stated)	n	n	n	x	x
COC(=O)C1=C(C)N(Cc2ccccc2)C(=NCC(C)C)N[C@H]1c1cccc(F)c1	n	n	n	92	73
Cc1cccc2cc3c(N)c(C(=O)Nc4ccc(N5CCOCC5)cc4)sc3nc12	n	n	n	x	x
COc1ccc2nc(NC(=O)c3cccc(OCc4c(C)noc4C)c3)sc2c1	n	n	n	58	48
Cc1ccc(C(=O)NCCN2C3=NC[C@H](C(C)C)N3C[C@H]2Cc2ccc(O)cc2)cc1Br	n	n	n	56.6	40.2
COc1cc(NS(=O)(=O)c2ccc(NC(=S)NC(=O)COc3ccccc3OC)cc2)nc(OC)n1	n	n	n	n	x
Cc1ccc(NC(=S)N(CCCN2CCCC2)Cc2cccn2Cc2ccc(Cl)cc2)cc1Cl	n	n	n	78	93
Cc1ccc2c(c1)NC(=O)C(CC(=O)NCCCN1CCCCC1)O2 (configuration not stated)	n	n	n	x	x
COc1ccc(-n2ncc3c2CC(C)(C)CC3NC(=O)CCN2CCCCC2=O)cc1 (configuration not stated)	n	n	n	x	x
CSc1sc(-c2ccnc(=S)[nH]2)c(-c2ccccc2)c1C#N	n	n	n	75	n
COCCCn1c(SCC(=O)Nc2nc3ccccc3s2)nnc1-c1ccoc1C	n	n	n	50.7	n
SMILES	NadD block	aDG glyco act	MPTP inh	TAG inh	H9c2 TAG conf
O=C(Nc1ccc(Oc2ccc(Br)cc2)cc1)C1=CC=CN2CCS(=O)(=O)N=C12	n	n	n	n	x
Nc1ccccc1C#Cc1ccccc1	n	n	n	52.6	53.6
CCC1SC2=NC(C)=C(C(=O)OCC(C)C)C(/C=C/c3ccccc3OC)N2C1=O (configuration not stated)	n	n	n	71.9	n
CCn1ncc(/C=N/N=C2\CCC3C4CCc5cc(O)ccc5C4CCC23C)c1C (configuration not stated)	n	n	n	52	48
COC(=O)c1c(NC(=S)NN2CCN(C)CC2)sc2c1CCC(C)C2 (configuration not stated)	n	n	n	64.8	84.3
C[C@H]1CN([C@@H](C)CO)C(=O)Cc2cc(NC(=O)CCC(F)(F)F)ccc2O[C@H]1CN(C)S(=O)(=O)c1ccc(Cl)cc1	n	n	n	63.6	69.2
Cc1ccccc1N(C(=O)CNC(=O)c1ccco1)C(C(=O)NC1CCCCC1)c1cccnc1 (configuration not stated)	n	n	n	x	x
COc1cc(NC(=O)c2cc([N+](=O)[O-])ccc2NC(=O)CN2CCN(c3ccccn3)CC2)cc(OC)c1	n	n	n	59.8	79.4
Cc1ccc(/C=N/NC(=O)c2c(C)nc3ccc(Br)cn23)cc1	n	n	n	55.6	57.7
COc1cccc(C=NNC(=O)c2ccncc2)c1O	n	n	n	n	x
CC(C)(C)OC(=O)NCCc1nnc(SCC(=O)Nc2cccc(Cl)c2)o1	n	n	n	x	x
COc1ccc(-c2nn(-c3ccccc3)cc2/C=C/C(=O)OCC(=O)Nc2ccccc2C#N)cc1	n	n	n	67	77
COc1ccc(NC(=O)c2cc(C3CCCCN3C(=O)c3cc(C(C)(C)C)nn3C)on2)c(C)c1 (configuration not stated)	n	n	n	n	x
c1ccc(COc2ncnc3c2ncn3CCCNC2CCN(Cc3ccccc3)CC2)cc1	n	n	n	63	n
Cc1noc(C)c1NC(=O)N(C)C[C@@H]1OCc2cn(nn2)CCCC(=O)N([C@H](C)CO)C[C@H]1C	n	n	n	n	x
